Experimental data reported in PubChem BioAssay.
The source made the active and inactive calls.

Columns and labels:
[1] = E. coli DRC41 culture turbidity changes, primary screen, E. coli filamentation inducer project, strain DRC41, OD650, 48 h (AID 1152);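 also: E. coli MC1000 strain DRC41 lacking acrAB efflux pump and sulA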; details: E. coli DRC41 (acrAB sulA), higher = more signal, called active from +8 up or from −8 down
[2] = small-molecule binders of probe aLefty1, primary screen, biochemical, small-molecule microarray, 635/667 nm fluorescence (AID 1153); details: higher = more signal;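 also: score merges spot fluorescence with signal-to-noise ratio from the scanned slide images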
[3] = PSAC antagonists in infected red cells, primary screen, cell-based, P. falciparum Indochina, OD700, 1 h (AID 1154); details: P. falciparum Indochina infected RBC osmotic lysis, higher = more signal, called active from +8 up or from −8 down
[4] = PSAC antagonists in infected red cells, primary screen, cell-based, P. falciparum Indochina, OD700, 2 h (AID 1155);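 also: lysis reports solute entry through the parasite surface anion channel PSAC; channel blockers reduce lysis of infected cells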; details: P. falciparum Indochina infected erythrocytes, osmotic lysis OD700; higher = more signal, called active from +8 up or from −8 down
[5] = osmotic lysis modulators in infected erythrocytes, primary screen, PSAC antagonist project, cell-based, P. falciparum Indochina, OD700, 3 h (AID 1156); details: higher = more signal, called active from +8 up or from −8 down
[6] = PSAC antagonists in infected red cells, primary screen, cell-based, P. falciparum Indochina, OD700, 18 h (AID 1157); details: P. falciparum Indochina infected erythrocytes, osmotic lysis OD700, 18 h; higher = more signal, called active from +8 up or from −8 down
[7] = modulators of S6 phosphorylation in cells, primary screen, cell-based, A549, cytoblot, luminescence, serum-stimulated (AID 1158); details: A549 phospho-S6 cytoblot, 5 h, higher = more signal;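 also: serum-stimulated A549 lung adenocarcinoma cells; signal is phosphorylated S6 detected by cytoblot immunostaining with HRP secondary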
[8] = target: NADPH oxidase 2 (Homo sapiens) (UniProt P04839); assay: NOX2-dependent H2O2 signal modulators, primary screen, NOX inhibitor project, cell-based, HEK293-NOX2, PMA-stimulated, Amplex Red fluorescence (AID 1159); details: 45 min, higher = more signal, called active from +8 up or from −8 down; also: test concentration not given here
[9] = target: NADPH oxidase 4 (Homo sapiens) (UniProt Q9NPH5); assay: NOX4-dependent H2O2 signal modulators, primary screen, NOX inhibitor project, cell-based, HEK293-NOX4, tetracycline-induced, Amplex Red fluorescence (AID 1160); details: 45 min, higher = more signal, called active from +8 up or from −8 down
[10] = target: NADPH oxidase 5 (Homo sapiens) (UniProt Q96PH1); assay: NOX5-dependent H2O2 signal modulators, primary screen, NOX inhibitor project, cell-based, HEK293-NOX5, Amplex Red fluorescence (AID 1161); details: HEK293-NOX5, ionomycin, 45 min, higher = more signal
[11] = A549 cell viability effects, profiling panel, calcein-AM fluorescence, 48 h, basal (AID 1162); details: higher = more signal; also: test concentration not given here
[12] = adipocyte viability effects, profiling panel, cell-based, 3T3-L1 adipocytes, calcein-AM fluorescence, 48 h, basal (AID 1163); details: 3T3-L1 adipocytes viability, higher = more signal; also: test concentration not given here
[13] = HepG2 cell viability effects, profiling panel, calcein-AM fluorescence, 48 h, basal (AID 1164); details: higher = more signal; also: test concentration not given here
[14] = MM1S cell viability effects, profiling panel, calcein-AM fluorescence, 48 h, basal (AID 1165); details: higher = more signal;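 also: viability of MM1S multiple myeloma cells under basal unstimulated conditions; test concentration not given here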
[15] = basal RPMI8226 viability, no added stimulus, profiling panel, cell-based, calcein-AM fluorescence, 48 h, PK04 Diversity Set (AID 1166); details: RPMI8226 myeloma viability, higher = more signal;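 also: cells grown under basal conditions without added stimulus; test concentration not given here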
[16] = basal HepG2 mitochondrial membrane potential changes, profiling panel, cell-based, JC-1 fluorescence, 24 h, 100 nL compound (AID 1167); details: higher = more signal; also: test concentration not given here
[17] = basal 3T3-L1 adipocyte mitochondrial potential changes, profiling panel, cell-based, JC-1 fluorescence, 3T3-L1 adipocytes, 24 h, 100 nL compound (AID 1168); details: JC-1 mitochondrial fluorescence, higher = more signal, called active from +8 up or from −8 down; also: test concentration not given here
[18] = basal RPMI8226 mitochondrial membrane potential changes, profiling panel, cell-based, JC-1 fluorescence, 24 h, 100 nL compound (AID 1169); details: RPMI8226 myeloma, JC-1 mitochondrial potential fluorescence, higher = more signal; also: test concentration not given here
[19] = basal MM1S mitochondrial membrane potential changes, profiling panel, cell-based, JC-1 fluorescence, 24 h, 100 nL compound (AID 1170); details: higher = more signal; also: test concentration not given here
[20] = A549 lung cancer cell viability effects, profiling panel, resazurin fluorescence, 24 h, PK04 Diversity Set (AID 1171); details: higher = more signal, called active from +8 up or from −8 down; also: test concentration not given here

NADPH oxidase 2 (Homo sapiens), sequence (P04839 whole entry, looked up): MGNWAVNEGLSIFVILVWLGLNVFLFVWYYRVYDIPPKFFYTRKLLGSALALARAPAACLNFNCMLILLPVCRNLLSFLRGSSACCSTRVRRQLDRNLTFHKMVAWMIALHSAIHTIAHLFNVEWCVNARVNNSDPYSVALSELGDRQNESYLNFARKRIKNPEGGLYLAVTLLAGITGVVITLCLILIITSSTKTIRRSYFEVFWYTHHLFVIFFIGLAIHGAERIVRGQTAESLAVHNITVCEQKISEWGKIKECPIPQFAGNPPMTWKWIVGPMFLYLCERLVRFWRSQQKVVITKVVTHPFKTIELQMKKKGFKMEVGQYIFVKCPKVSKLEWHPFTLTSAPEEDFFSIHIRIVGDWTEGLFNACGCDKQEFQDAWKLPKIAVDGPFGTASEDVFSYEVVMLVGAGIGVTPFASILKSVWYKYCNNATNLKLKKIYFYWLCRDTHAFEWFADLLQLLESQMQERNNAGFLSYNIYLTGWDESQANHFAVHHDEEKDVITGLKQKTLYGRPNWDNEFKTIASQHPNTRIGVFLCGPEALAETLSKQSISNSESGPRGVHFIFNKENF
NADPH oxidase 5 (Homo sapiens), sequence (Q96PH1 whole entry, looked up): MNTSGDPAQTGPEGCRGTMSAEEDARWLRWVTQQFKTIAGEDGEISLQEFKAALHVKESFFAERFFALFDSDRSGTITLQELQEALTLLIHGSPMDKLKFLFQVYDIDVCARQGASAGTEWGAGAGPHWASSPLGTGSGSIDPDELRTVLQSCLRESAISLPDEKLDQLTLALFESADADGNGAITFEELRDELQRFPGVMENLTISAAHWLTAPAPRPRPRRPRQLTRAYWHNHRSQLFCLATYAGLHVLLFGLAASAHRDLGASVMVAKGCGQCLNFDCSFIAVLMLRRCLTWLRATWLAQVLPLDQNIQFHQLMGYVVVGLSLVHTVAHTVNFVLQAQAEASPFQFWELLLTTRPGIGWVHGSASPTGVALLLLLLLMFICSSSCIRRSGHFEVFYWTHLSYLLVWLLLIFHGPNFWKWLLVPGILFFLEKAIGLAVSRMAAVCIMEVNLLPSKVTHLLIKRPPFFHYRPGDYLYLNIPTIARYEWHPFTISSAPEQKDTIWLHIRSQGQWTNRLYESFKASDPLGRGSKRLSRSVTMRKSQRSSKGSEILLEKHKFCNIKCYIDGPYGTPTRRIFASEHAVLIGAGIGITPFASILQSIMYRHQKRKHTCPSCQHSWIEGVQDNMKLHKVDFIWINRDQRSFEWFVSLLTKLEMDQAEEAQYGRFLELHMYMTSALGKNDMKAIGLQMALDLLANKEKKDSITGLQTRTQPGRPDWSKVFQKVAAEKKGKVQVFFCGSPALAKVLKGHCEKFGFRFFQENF
NADPH oxidase 4 (Homo sapiens), sequence (Q9NPH5 whole entry, looked up): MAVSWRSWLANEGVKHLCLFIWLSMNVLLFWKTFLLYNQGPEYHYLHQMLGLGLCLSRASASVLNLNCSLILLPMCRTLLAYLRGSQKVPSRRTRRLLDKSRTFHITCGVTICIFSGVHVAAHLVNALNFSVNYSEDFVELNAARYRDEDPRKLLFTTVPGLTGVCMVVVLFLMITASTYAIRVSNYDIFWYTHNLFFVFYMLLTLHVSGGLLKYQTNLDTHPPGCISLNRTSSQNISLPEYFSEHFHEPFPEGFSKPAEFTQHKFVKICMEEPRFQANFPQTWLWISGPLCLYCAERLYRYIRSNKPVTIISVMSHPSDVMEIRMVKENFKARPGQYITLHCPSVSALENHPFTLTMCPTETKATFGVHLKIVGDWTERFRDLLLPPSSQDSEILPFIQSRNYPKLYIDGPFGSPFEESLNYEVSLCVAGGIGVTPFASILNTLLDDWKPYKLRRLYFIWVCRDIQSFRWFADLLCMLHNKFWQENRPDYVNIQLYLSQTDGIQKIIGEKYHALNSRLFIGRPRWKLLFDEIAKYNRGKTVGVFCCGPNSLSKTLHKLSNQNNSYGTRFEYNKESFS

SMILES | z-score [1] | composite z-score [2] | z-score [3] | z-score [4] | z-score [5] | z-score [6] | z-score [7] | z-score [8] | z-score [9] | z-score [10] | z-score [11] | z-score [12] | z-score [13] | z-score [14] | z-score [15] | z-score [16] | z-score [17] | z-score [18] | z-score [19] | z-score [20]
CCCCCN1CC=CC23O[C@@H]4C=CCOC(=O)[C@@H]4[C@H]2C(=O)N(C(C)CO)[C@@H]3C1=O (stereo not given in full) | -0.0744 (inactive) | -0.103 | 0.59 (inactive) | 0.531 (inactive) | 0.136 (inactive) | 0.0638 (inactive) | 1.43 | 0.503 (inactive) | 0.306 (inactive) | 0.938 | -0.33 | -0.093 | -0.177 | -0.425 | -0.0937 | -0.714 | 0.282 (inactive) | -0.704 | -0.212 | 0.0264 (inactive)
C=CCC(OC(C)=O)[C@@H]1[C@@H](N(Cc2ccc(-c3cccc(C(F)(F)F)c3)o2)C(=O)Cc2ccc(OC)cc2)c2cc(OCCCO)ccc2N1C(=O)c1ccc2ccccc2c1 (stereo not given in full) | 0.0395 (inactive) | 0.0191 | 1.35 (inactive) | 1.01 (inactive) | 2.68 (inactive) | 0.898 (inactive) | 0.388 | -2.68 (inactive) | -1.99 (inactive) | -1.9 | -0.138 | 1.13 | -0.589 | 0.269 | -0.738 | 2.15 | -0.75 (inactive) | -0.442 | 0.675 | -0.186 (inactive)
CC(c1ccccc1)C(O)C1C=CC2C(=O)N(c3ccccc3)C(=O)C2N1Nc1ccccc1 (stereo not given) | -1.08 (inactive) | 1.05 | 4.6 (inactive) | 0.386 (inactive) | 2.47 (inactive) | -1.35 (inactive) | 1.95 | -3.18 (inactive) | -4.79 (inactive) | -5.54 | -0.477 | 0.618 | -0.645 | -0.476 | -0.823 | -2.36 | -0.266 (inactive) | -0.814 | -0.547 | -1.15 (inactive)
NC(=O)[C@@]1(Cc2ccccc2)N=C(c2ccc(OCCCO)cc2)O[C@H]1c1ccccc1 | 1.53 (inactive) | 0.232 | 16.3 (active) | 2.07 (inactive) | 0.59 (inactive) | 0.639 (inactive) | 0.151 | -0.281 (inactive) | 0.211 (inactive) | 0.495 | -0.611 | 0.422 | -0.373 | -0.13 | 0.0044 | -0.576 | 0.804 (inactive) | -0.318 | 0.577 | -0.0671 (inactive)
CO[C@H]1O[C@H](CO)[C@@H](OC(=O)Nc2ccccc2-c2ccccc2)[C@H](OC(=O)Nc2ccccc2-c2ccccc2)[C@@H]1OC(=O)Nc1ccccc1-c1ccccc1 | 1.23 (inactive) | 0.407 | 1.79 (inactive) | 1.44 (inactive) | 0.552 (inactive) | 0.938 (inactive) | -0.296 | 2.02 (inactive) | 0.114 (inactive) | -0.114 | -0.378 | 0.159 | -0.0639 | -0.857 | -1.24 | 0.0618 | 1.6 (inactive) | -0.194 | 1.33 | -0.387 (inactive)
[N-]=[N+]=Nc1ccccc1C[C@@]1(C(=O)N2CCCCC2)N=C(c2ccc(OCCCO)cc2)O[C@@H]1c1ccccc1 | 2.42 (inactive) | 0.0227 | 26.6 (active) | 18.4 (active) | 2.78 (inactive) | 2.31 (inactive) | 0.159 | -0.0547 (inactive) | 0.951 (inactive) | -1.31 | 0.93 | 0.699 | 1.02 | -2.38 | -4.45 | 0.819 | 0.883 (inactive) | -1.19 | 0.992 | 1.41 (inactive)
CC(C)N1CC=CC23O[C@@H]4C=CCOC(=O)[C@@H]4[C@H]2C(=O)N(CCCCCO)[C@@H]3C1=O (stereo not given in full) | 2.79 (inactive) | 0.19 | 0.641 (inactive) | 0.0869 (inactive) | 0.204 (inactive) | 0.236 (inactive) | 1.73 | 0.865 (inactive) | 0.225 (inactive) | 1.44 | 0.522 | 1.45 | -1.25 | 1.01 | 0.512 | -0.448 | -0.709 (inactive) | 0.565 | -0.41 | 0.0829 (inactive)
C=C(CCCC)/C(=C/C[C@H](OC(C)=O)c1ccc(OCCO)cc1)c1cnc2ccccc2c1 | 0.621 (inactive) | 0.0999 | 22 (active) | 6 (inactive) | 1.23 (inactive) | 1.04 (inactive) | -0.1 | -2.53 (inactive) | -0.429 (inactive) | -2.06 | -0.138 | 0.0248 | -0.257 | -2.17 | -0.861 | 1.91 | -1.26 (inactive) | -0.108 | -0.552 | 1.24 (inactive)
O=C(O)[C@H](Cc1ccccc1)n1cc(-c2ccccc2)nn1 | -0.695 (inactive) | -0.144 | -0.256 (inactive) | 0.216 (inactive) | -0.564 (inactive) | 0.161 (inactive) | 0.473 | -1.58 (inactive) | 0.283 (inactive) | -0.837 | -0.757 | -0.853 | -0.177 | 0.269 | -0.157 | -0.601 | -0.0821 (inactive) | 0.666 | 0.348 | -0.143 (inactive)
